# Inconclusive results are not listed. A number with no mark means an inactive call. The source made the active and inactive calls. The call rests on the fitted dose curve; in most records, active means well fitted inhibition curve with a large enough effect; inconclusive means small, poorly fitted or top-dose-only effect; inactive means flat fitted curve, though single readings scatter.
# System: 6-phosphofructokinase (Trypanosoma brucei)
# Assay: Confirmatory Assay to Find Inhibitors of T. brucei phosphofructokinase: High ATP
# Conditions: T. brucei PFK, Kinase-Glo luminescence; series mostly up to 57.5 µM; activity, negative = inhibition: at the top concentration
# Source text: Various species of the protozoan family Trypanosomatidae are responsible for a range of serious human diseases in tropical and subtropical areas of the world. […] Many of the disorders caused by trypanosomatids are fatal if left untreated, but most currently used drugs are inefficient and toxic. […] Oxidative metabolism involving the mitochondrial tricarboxylic acid cycle and oxidative phosphorylation are repressed in these parasites, and recent RNA interference (RNAi) experiments have shown that even partial depletion of certain individual glycolytic enzymes can lead to the death of cultured parasites. One such glycolytic enzyme, phosphofructokinase (PFK), catalyzes the formation of fructose-1,6-bisphosphate (F1,6BP) and ADP from fructose-6-phosphate (F6P) and ATP, and in many metabolic circumstances makes an important contribution to the control of flux through the glycolytic pathway. As a specific glycolytic target, PFK is particularly attractive as it catalyzes the first irreversible step in glycolysis, and structural and kinetic studies have shown very substantial and essential differences from corresponding host enzymes, allowing for the discovery of parasite-selective inhibitors. A luminescent secondary assay was also performed that used luciferase-based nucleotide detection ([…]) similar to the qHTS, but that alternatively used saturating concentrations (10x Km concentrations) of ATP or F6P to determine if inhibitor potencies were shifted due to particular substrate competition. […] NIH Molecular Libraries Probe Production Network [MLPCN] NIH Chemical Genomics Center [NCGC] Grant: 1 R03 MH092153-01 PI Name: Malcolm Walkinshaw, University of Edinburgh
# Substrate buffer was dispensed into white, solid 1536-well plates at 3 uL/well in 0.1M triethanolamine (TEA) buffer, pH 8.0, containing final concentrations of 5 mM MgCl2 and 0.01% Tween20. Standard substrate buffer contained 0.5mM fructose-6-phosphate (F6P) and 0.1mM ATP, high ATP substrate buffer contained 0.5mM fructose-6-phosphate (F6P) and 1mM ATP, high F6P substrate buffer contained 5mM fructose-6-phosphate (F6P) and 0.1mM ATP, and high ATP/F6P buffer contained 5mM fructose-6-phosphate (F6P) and 1mM ATP. Then, 23nl of compounds or DMSO were delivered to each well using a pin tool. One uL of T. brucei PFK (0.1M TEA, 0.01% Tween20, 0.1% bovine serum albumin (BSA) and 1.25nM PFK, final concentrations) was then dispensed, and plates were incubated at room temperature for 45 min. The luminescent detection reagent, Kinase-Glo Plus (Promega), was then added at 2ul/well and incubated for ten minutes at room temperature. The plates were measured on a ViewLux plate reader for luminescent signal using a clear filter with a one second exposure. The %Activity was determined from the corrected luminescence values. 1x (1.25nM) and 0x PFK enzyme controls (untreated) were included to normalize %Activity of identified inhibitors; 0x enzyme values corresponded to 100%Activity (full inhibition), while 1x PFK enzyme values were used to normalize 0% Activity (no inhibition).
Structure (SMILES),Potency,"activity, negative = inhibition [%]"
O=C(Cc1ccc(Cl)c(Cl)c1)Nc1ccc(S(=O)(=O)Nc2ccon2)cc1,0.326 µM (active),–
Cc1cc(NS(=O)(=O)c2ccc(NC(=O)Cc3ccc(C)c(F)c3)cc2)no1,8.19 µM (active),–
Cc1cc(N[S+](=O)([O-])c2ccc3cc(NC(=O)Cc4ccc(Cl)c(Cl)c4)ccc3c2)no1,6.51 µM (active),–
O=C(Cc1ccc(Cl)c(Cl)c1)Nc1ccc(S(=O)(=O)Nc2cccc(C(=O)O)c2)cc1,1.03 µM (active),–
Cc1cc(NS(=O)(=O)c2cccc(NC(=O)Cc3ccc(Cl)c(Cl)c3)c2)no1,18.3 µM (active),–
Cc1cc(NS(=O)(=O)c2ccc(NC(=O)Cc3ccc(Cl)c(F)c3)cc2)no1,1.03 µM (active),–
Cc1cc(NS(=O)(=O)c2ccc(NC(=O)Cc3ccc(Cl)cc3Cl)cc2)no1,6.51 µM (active),–
Cc1cc(NS(=O)(=O)c2ccc(N(C)C(=O)Cc3ccc(Cl)c(Cl)c3)cc2)no1,1.3 µM (active),–
COc1ccc(CC(=O)Nc2ccc(S(=O)(=O)Nc3cc(C)on3)cc2)cc1C,–,-20.3
O=C(Cc1ccc(Cl)c(Cl)c1)Nc1ccc(S(=O)(=O)Nc2ccccc2)cc1,13 µM (active),–
Cc1cc(NS(=O)(=O)c2ccc(NC(=O)Cc3ccc(C)c(C)c3)cc2)no1,18.3 µM (active),–
Cc1cc(NS(=O)(=O)c2ccc(C(=O)NCc3ccc(Cl)c(Cl)c3)cc2)no1,4.61 µM (active),–
Cc1cc(N(C)S(=O)(=O)c2ccc(NC(=O)Cc3ccc(Cl)c(Cl)c3)cc2)no1,3.26 µM (active),–
O=C(Cc1ccc(Cl)c(Cl)c1)Nc1ccc(S(=O)(=O)Nc2cncnc2)cc1,1.3 µM (active),–
O=C(Cc1ccc(Cl)c(Cl)c1)Nc1ccc(S(=O)(=O)Nc2ccn[nH]2)cc1,0.73 µM (active),–
O=C(Cc1ccc(Cl)c(Cl)c1)Nc1ccc(S(=O)(=O)Nc2ccc(C(=O)O)cc2)cc1,0.919 µM (active),–
Cc1cc(NS(=O)(=O)c2ccc(NC(=O)Cc3ccc(Cl)c(Cl)c3)cc2)on1,0.517 µM (active),–

Structure (SMILES),Potency,"activity, negative = inhibition [%]"
Cc1cc(NS(=O)(=O)c2ccc(NC(=O)Cc3ccc4ccccc4c3)cc2)no1,5.8 µM (active),–
O=C(Cc1ccc(Cl)c(Cl)c1)Nc1ccc(S(=O)(=O)O)cc1,1.03 µM (active),–
COc1ccc(CC(=O)Nc2ccc(S(=O)(=O)Nc3cc(C)on3)cc2)cc1OC,–,4.22
Cc1cc(NS(=O)(=O)c2ccc(NC(=O)Cc3cccc(Cl)c3)cc2)no1,6.51 µM (active),–
O=C(Cc1ccc(Cl)c(Cl)c1)Nc1ccc(S(=O)(=O)Nc2cccc(O)c2)cc1,2.91 µM (active),–
Cc1cc(NS(=O)(=O)Cc2ccc(NC(=O)Cc3ccc(Cl)c(Cl)c3)cc2)no1,4.11 µM (active),–
Cc1cc(N[S+](=O)([O-])c2ccc(NC(=O)Cc3ccc(Cl)nc3)cc2)no1,18.3 µM (active),–
Cc1cc(NS(=O)(=O)c2ccc(NCCc3ccc(Cl)c(Cl)c3)cc2)no1,16.3 µM (active),–
Cc1cc(NS(=O)(=O)c2ccc(NC(=O)CCc3ccc(Cl)c(Cl)c3)cc2)no1,16.3 µM (active),–
Cc1cc(NS(=O)(=O)c2ccc(NC(=O)Cc3ccc(Cl)c(Cl)c3)cc2)n(C)n1,1.83 µM (active),–
Cc1cc(NS(=O)(=O)c2ccc(NC(=O)Cc3ccc(Cl)cc3)cc2)no1,2.91 µM (active),–
CN(C)c1cccc(NS(=O)(=O)c2ccc(NC(=O)Cc3ccc(Cl)c(Cl)c3)cc2)c1,23.1 µM (active),–
Cc1cc(NS(=O)(=O)c2ccc(NC(=O)Cc3ccc(Cl)c(C(F)(F)F)c3)cc2)no1,0.919 µM (active),–
Cc1cc(NS(=O)(=O)c2ccc(NC(=O)Cc3ccc(Cl)c(Cl)c3)cc2)no1,0.517 µM (active),–
Cc1cc(NC(=O)c2csc(NC(=O)Cc3ccc(Cl)c(Cl)c3)n2)no1,–,-29.8
Cc1cc(NC(=O)c2ccc(NC(=O)Cc3ccc(Cl)c(Cl)c3)cc2)no1,–,-7.03
CCOC(=O)c1cccc(NS(=O)(=O)c2ccc(NC(=O)Cc3ccc(Cl)c(Cl)c3)cc2)c1,–,-7.44
